Drawing on the supplement of paper PMC7866885, “A novel bicyclic 2,4-diaminopyrimidine inhibitor of Streptococcus suis dihydrofolate reductase” (PeerJ, 2021), this text covers percent growth for 14 molecules.

Experiment [1] concerns Streptococcus suis HE06. The experiment in a line: percent growth relative to DMSO control; higher = less growth inhibition. The settings on record: 10 µM; incubation time 18 h. The protocol:
(§1)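 CLSI broth microdilution: 5x10^4 CFU of Streptococcus suis (strain P1/7 or HE06) incubated with 10 µM Pathogen Box compound in cation-adjusted Mueller Hinton broth, 37 °C, 5% CO2, 18 h. Growth read as OD600 and expressed as percent of the DMSO-treated control (100%); mean ± SD of three independent experiments.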

For experiment [2], the system named is Streptococcus suis P1/7. The description is as above. The conditions noted are these: 10 µM; incubation time 18 h. The protocol: as §1

± gives the standard deviation.

In the case of `O=C(C1CCN(c2nnc(-n3cccc3)s2)CC1)N1CCC(Cc2ccccc2)CC1`, the percent growth in experiment [1] was 120 ± 18%; in experiment [2] it was 100 ± 41%.

In the case of `Cc1cc2nc(NC(=O)C(C)(C)C)nc(Cl)c2n1Cc1ccc(Cl)cc1`, the percent growth in experiment [1] turned out to be 115 ± 19%; in experiment [2], 109 ± 58%.

In the case of `CN1CCC(NCc2cccc(-c3ccc(S(=O)(=O)NCc4ccccc4)cc3)c2)CC1`, the figures for the percent growth in experiment [1] and in experiment [2] were 94.9 ± 28% and 70.3 ± 11%, respectively.

With `COc1ccc(-c2nc(-c3cccc(NC(=O)Cc4ccc(F)cc4)c3)no2)cc1OC`, the percent growth turned out to be 83 ± 3.5% in experiment [1] and 102 ± 57% in experiment [2].

With `CCCS(=O)(=O)N1CCC(CO)(Cc2ccccc2C(F)(F)F)CC1`, the percent growth amounted to 99.2 ± 19% in experiment [1] and 82.4 ± 27% in experiment [2].

In the case of `Nc1cccnc1Nc1ccc(Cl)cc1`, the percent growth turned out to be 94.6 ± 4.4% in experiment [1] and 101 ± 40% in experiment [2].

With `c1ccc(Oc2ccc(-c3cc(CN4CCOCC4)[nH]n3)cc2)cc1`, the percent growth in experiment [1] came out at 90.8 ± 3.9%; in experiment [2], 95.7 ± 15%.

As to `CN1CCN(S(=O)(=O)c2ccc(-c3ccc4c(Nc5ccc6nn[nH]c6c5)ccnc4c3)cc2)CC1`, the percent growth in experiment [1] was 103 ± 42%; in experiment [2] it was 63 ± 23%.

As to `O=C(Nc1c(O)cccc1-c1nc2c(C(=O)O)cccc2o1)c1cc(-c2ccccc2)on1`, the percent growth came out at 61.5 ± 26% in experiment [1] and 11.1 ± 6.9% in experiment [2].

Consider `Clc1ccc(CN2CCN(C3=NCCN3)CC2)cc1Cl`, for which the values for the percent growth in experiment [1] and in experiment [2] were 89 ± 2.1% and 72.2 ± 28%, respectively.

As for `CCS(=O)(=O)N(Cc1ccco1)Cc1cc2ccc(C)cc2nc1O`, the results for the percent growth in experiment [1] and in experiment [2] were 90.6 ± 1.9% and 77.1 ± 19%, respectively.

Consider `NCC(c1cccs1)S(=O)(=O)c1ccccc1` (stereo not drawn), for which the results for the percent growth in experiment [1] and in experiment [2] were 111 ± 30% and 90.2 ± 41%, respectively.

Take `O=C(Nc1cccc(Cl)c1)c1cnc(N2CCN(c3ccncc3)CC2)c(Cl)c1`: the percent growth in experiment [1] was 62 ± 36%; in experiment [2], 20.4 ± 12%.

`FC(F)(F)c1nnc2ccc(Cl)nn12`: the percent growth in experiment [1] was found to be 74.8 ± 22%; in experiment [2], 85 ± 18%.
